# High-throughput results deposited in PubChem BioAssay by National Center for Advancing Translational Sciences (NCATS).
# Rows were chosen to be rich in hits. Some 18% of all compounds tested hit in one or more screens of this group.
# IL1B secr inh: blocks inflammasome-driven IL-1 beta release. 360,000 compounds, 4.7% hits. THP-1 LPS/ATP IL-1B secretion, AlphaLISA, 16 h; active compounds read low. activity change, % at 57.5 µM; in the data active means activity change below about -50%; inconclusive means mostly about -30% to -49%; further: on the % scale 0 is the no-effect control and ±100 the full control effect
#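 Secreted IL-1B measured by AlphaLISA bead assay after 16 h compound exposure of THP-1 cells; compounds (final up to 57.5 uM) added 1 h before LPS (250 ng/mL) and ATP (1.25 mM) stimulation; lower signal means less secretion.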
# DT40 TDP1 CPT: growth inhibition of DT40 Tdp1-/-;hTDP1 cells with camptothecin (screen for TDP1 inhibitors). chicken DT40 Tdp1-/-;hTDP1 cells + 20 nM CPT, ATP luminescence, 48 h. Potency, µM (top dose mostly 46.2 µM), for inactives: top-dose activity change, negative = growth inhibition, most hits filed as inhibitors. 420,000 compounds, 12% hits. AID 686979; further: potency means the concentration at half of the fitted maximal effect; on the % scale 0 is the no-effect control and ±100 the full control effect; nearly all actives have a fitted effect of over 55% in size
#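 Chicken DT40 Tdp1-/- cells stably complemented with human TDP1 were seeded at 400 cells/well in medium containing 20 nM camptothecin, exposed to pin-transferred compounds, and grown at 37 °C for at least 48 hr. Viability was read as ATP luminescence.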
# TGFb inhibitor: blocks TGF-b signaling | HepG2 CAGA-GFP TGF-b/SMAD3 reporter, GFP fluorescence, 18 h; TGF-beta stimulated, 500 pg/mL final | Potency, µM (series often up to 46.1 µM), for the others: at the top dose activity, negative = inhibition, actives largely listed as inhibitors | 410,000 compounds, 1.2% hits | AID 588855; further: potency means the concentration at half of the fitted maximal effect; on the % scale 0 is the no-effect control and ±100 the full control effect; nearly all actives have a fitted effect of over 65% in size
#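 HEPG2 CAGA-GFP, 1000 cells/well; 2 h settle, 37 C; cpd via pin tool; TGF-b 500 pg/mL final; 18 h, 37 C; GFP imaging ex488/em500-530; %Activity normalised to -TGF-b and +DMSO controls; CRC fit, curve class.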
# TDP1 inh: TDP1 (human) enzyme inhibition; AID 485290; 350,000 compounds, 0.28% hits; recombinant TDP1, AlphaScreen DNA substrate cleavage; Potency, µM (top dose mostly 130 µM), for inactives: top-dose activity change, negative = inhibition, actives largely listed as inhibitors; further: potency means the concentration at half of the fitted maximal effect; on the % scale 0 is the no-effect control and ±100 the full control effect; nearly all actives have a fitted effect of over 40% in size
# Target sequence (Q9NUW8 whole entry, looked up): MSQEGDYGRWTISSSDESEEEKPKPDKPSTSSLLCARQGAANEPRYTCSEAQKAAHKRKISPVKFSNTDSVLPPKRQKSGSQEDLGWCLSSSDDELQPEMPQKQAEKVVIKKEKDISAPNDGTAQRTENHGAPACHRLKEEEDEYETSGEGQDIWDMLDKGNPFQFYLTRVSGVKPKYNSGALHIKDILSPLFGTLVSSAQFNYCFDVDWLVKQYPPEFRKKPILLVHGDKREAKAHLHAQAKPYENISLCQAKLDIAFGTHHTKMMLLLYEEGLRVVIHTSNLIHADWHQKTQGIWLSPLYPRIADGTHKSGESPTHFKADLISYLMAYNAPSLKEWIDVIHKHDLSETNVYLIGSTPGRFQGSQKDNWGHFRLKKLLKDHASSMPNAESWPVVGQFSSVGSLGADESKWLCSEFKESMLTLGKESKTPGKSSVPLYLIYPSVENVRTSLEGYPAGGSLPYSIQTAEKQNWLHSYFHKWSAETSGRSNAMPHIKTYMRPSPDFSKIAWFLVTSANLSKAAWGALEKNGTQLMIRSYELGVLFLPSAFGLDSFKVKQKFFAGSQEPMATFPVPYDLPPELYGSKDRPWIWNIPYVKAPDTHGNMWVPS
#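 E. coli-derived human Tdp1, 1 nM final. Cpd preinc 15 min RT; substrate 15 nM final, 5 min RT; AS bead mix 10 ug/ml final, 10 min RT. Signal loss = tyrosine-FITC cleavage. No-enzyme wells = max signal.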
# HepG2 tox: HepG2 cytotoxicity, counter-screen for TGF-b inhibitors. HepG2 CAGA-GFP viability, ATP luminescence, 18 h. Potency, µM (highest dose often 46.1 µM), inactives show top-dose activity change, negative = cytotoxicity, hits mostly cytotoxic. 410,000 compounds, 0.76% hits. AID 588856; further: potency means the concentration at half of the fitted maximal effect
#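 HepG2 CAGA-GFP cells (1000/well, DMEM with 1% FBS) received compound, then TGF-beta at 500 pg/mL final, and were incubated 18 hours at 37 degrees C. Viability was read by CellTiter-Glo luminescence. Media-only wells were set as complete cell-killing and DMSO as no toxicity.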
# TDP1 cell noCPT: qHTS for Inhibitors of human tyrosyl-DNA phosphodiesterase 1 (TDP1): qHTS in cells in absence of CPT; 420,000 compounds, 15% hits; Potency, µM (titrated, usually from 46.2 µM), inactives show top-dose activity change, negative = growth inhibition, actives largely listed as inhibitors; DT40 Tdp1-/- hTDP1 cells, no CPT, ATP luminescence, 48 h; AID 686978, 2013; further: potency means the concentration at half of the fitted maximal effect; on the % scale 0 is the no-effect control and ±100 the full control effect; nearly all actives have a fitted effect of over 55% in size
#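 Readout: luminescence from CellTiter-Glo after 30 min in the dark at RT. Cells: DT40 Tdp1-/- with stable hTDP1, 400/well. Exposure: compounds alone, ≥48 hr, 37 °C.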
# * = called active by the depositor; ? = inconclusive; . = no result shown; [ ] = remark or other dose. Unless noted, the call rests on the fitted dose curve; in most records, active means well fitted curve in the direction sought with a large enough effect; inconclusive means small, poorly fitted or top-dose-only effect, or another doubt; inactive means no such curve, though single readings can be large; an effect the other way counts as inactive or inconclusive.
SMILES,IL1B secr inh,DT40 TDP1 CPT,TGFb inhibitor,TDP1 inh,HepG2 tox,TDP1 cell noCPT
CCOCCCN(C)C1CCN(C(=O)c2oc3ccccc3c2NC(=O)Cc2ccc(F)cc2)CC1,-15.1,-21.1%,-3.9%,3.5%,-14.0%,-0.7%
CNC(=O)c1ccccc1Sc1ccc2c(/C=C/c3ccccn3)n[nH]c2c1,.,4.22µM*,.,.,.,2.66µM*
O=c1nc2sc3ccccc3n2c(=O)n1-c1ccc(Cl)cc1,-15.7,?,-3.1%,6.0%,-15.1%,20.6µM*
CC(=O)N1CCc2c(sc(NC(=O)C3CC3)c2-c2nc3ccccc3s2)C1,-84.5*,16.4µM*,?,1.0%,-8.5%,14.6µM*
Cc1cc(Br)cn2c(Cc3cccc(Cl)c3)c(-c3cccc(Cl)c3)nc12,9.1,?,.,.,.,25.9µM*
COCCn1c(=O)c(-c2cn(C)c3ccccc23)nc2cnc(N3CCNCC3)nc21,.,1.5%,.,.,.,11.8%
NCCCC[C@H](NC(=O)[C@@H]1CCCN1C(=O)[C@@H]1CSSC[C@H](NC(=O)CNC(=O)CNC(=O)CN)C(=O)N[C@@H](Cc2ccc(O)cc2)C(=O)N[C@@H](Cc2ccccc2)C(=O)N[C@@H](CCC(N)=O)C(=O)N[C@@H](CC(N)=O)C(=O)N1)C(=O)NCC(N)=O,.,-12.3%,.,.,.,-4.2%
Cc1nnc(SC(C)C(=O)NC2CCCCC2)[nH]c1=O (stereo not drawn),4.6,-25.3%,-1.2%,.,-2.9%,2.7%
NC(=O)C1CCN(C(=O)c2ccc(-c3ccccc3Cl)o2)CC1,0.0,4.2%,-4.7%,3.7%,1.2%,-8.3%
CC(=O)Nc1ccc(S(=O)(=O)N(C)CC(=O)Nc2cccc(S(=O)(=O)N3CCCC3)c2)cc1,23.8,?,-10.3%,.,3.4%,-29.8%
COc1cc(OC)c(N(C)C(=O)CSc2c3c(nc4ccc(Cl)cc24)CCCC3)cc1Cl,.,18.4µM*,?,2.3%,-77.6%,?
COC(=O)CSc1nc(C)c(Oc2ccccc2)c(=O)[nH]1,15.9,0.9%,-6.3%,4.0%,7.1%,?
CC1CCN(S(=O)(=O)c2ccc3ncn(CC(=O)Nc4ccccc4C(F)(F)F)c(=O)c3c2)CC1,.,20.6µM*,?,5.8%,-8.9%,?
COc1cccc(CNC(=O)C2CCN(S(=O)(=O)c3c(C)noc3/C=C/c3cccs3)CC2)c1,.,?,?,-2.3%,-15.7%,23.1µM*
C[C@@H]1CCCCO[C@H](CN(C)Cc2ccc(C(F)(F)F)cc2)[C@H](C)CN([C@@H](C)CO)C(=O)c2cc(NC(=O)Cc3ccccc3)ccc2O1,-13.7,11.6µM*,?,.,-46.1%,14.6µM*
O=C(Nc1c2c(nn1-c1ccc(Cl)cc1)CS(=O)(=O)C2)c1cccc(F)c1,.,20.6µM*,-13.4%,5.2%,-34.2%,18.4µM*
CN(C(=O)c1cccc(NC(=O)Cc2cccc(NC(=O)C3CCCN(C(=O)C4CCCCC4)C3)c2)c1)C1CC1 (stereo not drawn),19.1,-9.0%,-22.0%,.,10.1%,-23.5%
CC1CCCN(CCCNC(=O)c2ccc(N3CCCC3=O)cc2)C1 (stereo not drawn),14.7,12.4%,0.4%,0.5%,2.6%,5.5%
COc1ccc(OC)c(NC(=O)COC(=O)c2c3c(nc4ccccc24)CCCC3)c1,5.7,23.1µM*,-4.5%,4.0%,-20.0%,20.6µM*
Cc1cccc(COC[C@H](CC(C)C)N2CCN(C(=O)c3ccc(C(F)(F)F)cc3)CCC2=O)c1,?,?,.,.,.,16.4µM*
Cc1cccc(NC(=O)Nc2ccc3c(c2)N(C)C(=O)CS3)n1,-55.6*,?,-7.1%,6.9%,-33.3%,?
CCCN1CCCc2cc(CN)ccc21,46.7,9.2µM*,?,2.9%,-44.1%,18.4µM*
CC(=O)Nc1sc2c(c1-c1nc3ccccc3s1)CN(C(C)C)CC2,.,.,33.6%,1.2%,4.2%,.
CCn1c2c(c3cc(C(=O)O)ccc31)CCCC2=O,9.9,?,0.0%,0.0%,-0.4%,25.9µM*
O=C(Nc1cc(Cl)cc2c1[nH]c1cnccc12)c1cccnc1,.,.,.,-0.3%,.,.
SMILES,IL1B secr inh,DT40 TDP1 CPT,TGFb inhibitor,TDP1 inh,HepG2 tox,TDP1 cell noCPT
O=C(C[C@H]1C/C=C\CC[C@H](Cc2ccc(F)cc2)C(=O)OC[C@@H]2CCCN2C1=O)N[C@H](CO)Cc1ccccc1,-13.4,25.9µM*,-19.3%,0.8%,-18.3%,?
COc1ccccc1NS(=O)(=O)c1ccc(C(=O)N2CCCCCC2)cc1,6.4,18.4µM*,12.1%,0.5%,-11.2%,13µM*
O=C(c1cccc(NS(=O)(=O)c2ccc(F)c(F)c2)c1)N1CCCCC1,5.9,-7.8%,12.7%,3.1%,-0.6%,5.4%
Cc1ccc(/C=C2\SC(=S)N(CC(=O)Nc3cccnc3)C2=O)cc1,-6.7,-4.1%,17.7%,0.0%,1.3%,-10.8%
CCCC[C@@H]1CCCO[C@@](C(=O)NCc2ccc(C)o2)(C(F)(F)F)C1,7.1,?,?,4.4%,2.3%,?
CCc1cccc(NC(=O)c2ccc(CN3C(=O)C(C)=C(c4ccc(OC)cc4)S3(=O)=O)cc2)c1,.,?,4.7%,1.9%,4.0%,?
COc1cccc(-n2cnnn2)c1,38.8,-6.1%,-2.1%,0.0%,13.7%,2.9%
Cc1ccc(NC(=O)Cn2c(-c3nonc3N)nc3ccccc32)cc1Cl,.,-12.6%,9.3%,2.3%,5.3%,-3.8%
Cc1ccc2c(/C=C/c3ccc(N(C)C)cc3)c(C)cnc2c1,.,?,?,.,-39.0%,?
Cc1ccc2nc(-c3ccncc3)c(Nc3ccccc3)n2c1,-9.4,?,-27.1%,1.1%,-4.2%,?
Cc1cccc(C)c1NC(=O)C(c1ccccc1F)n1c(=O)c(-c2ccco2)nc2ccccc21 (stereo not drawn),-11.2,?,.,.,.,20.6µM*
CCc1nc2c(OCc3cc(Cl)cc(Cl)c3)cccn2c1N(C)C(=O)c1ccc(C)cc1,-57.1*,16.4µM*,?,.,-43.3%,?
COc1ccccc1CN1CC(C(=O)N(C)CCc2ccccn2)CCC1=O (stereo not drawn),16.2,-0.1%,-5.7%,.,-4.5%,1.3%
CC(=CC(=O)c1ccccc1)c1ccccc1,-5.0,-5.7%,19.6%,.,0.2%,-17.8%
CCN(CC)CCNC(=O)c1ccc(CSc2nc3ccncc3n2Cc2cccc(F)c2)cc1,.,?,-19.8%,5.1%,-20.7%,?
O=C(O)CCc1ccc(-c2ccc(Cl)cc2)n1CCC(=O)O,1.9,8.0%,3.1%,-2.9%,-3.1%,8.1%
COc1ccc(CNC(=O)Nc2nc(C(N)Cc3ccc(Cl)cc3)cs2)cc1 (stereo not drawn),?,23.1µM*,?,.,-94.2%,18.4µM*
